We go through 27 molecules from PubChem BioAssay (NCI).

Holding throughout (experiment): NCI-60 one-dose screen, 48 h (100 = growth as untreated, 0 = no growth, -100 = all killed)
Conditions in all cases: 10 µM unless noted

The test system of experiment [1] is NCI-H23 lung.
Experiment [2] relates to NCI-H226 lung.
Experiment [3] relates to NCI-H322M lung.
Experiment [4] relates to HOP-62 NSCLC.
Experiment [5] deals with NCI-H460 lung.
Experiment [6] has as its system HOP-92 NSCLC.
Experiment [7] has as its system NCI-H522 lung.
In experiment [8] the test system is A549/ATCC NSCLC.
For experiment [9], the system named is 786-0 renal.
For experiment [10], the system named is COLO 205 colon.

Each structure is given as a SMILES string. The panel holds about 83,000 compounds, 20% with a hit somewhere; the sample as a whole holds those more often.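 The endpoint reported here, percent growth, reads 100 for growth as untreated, 0 for no net growth and -100 for all cells dead.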 A number with no mark means an inactive call. The source made the active and inactive calls. Rule for the calls: active = growth percent below 10; inactive = the rest.

Consider `O=C(CCOCCNC(=O)COc1ccc2c(c1)OCC(c1ccc(F)cc1)C2=O)NCCCC(O)(P(=O)(O)O)P(=O)(O)O` (stereo not given), for which the growth in experiment [1] is 98%; in experiment [2], 106%; in [3] it was 102%; in experiment [4], 105%; in [5], 108%; in experiment [6] it was 120%. For the same molecule, the growth in [7] was 94.9%; in experiment [8] it was 103%; in [9] it was 103%; in [10] it was 112%.
Turning to `COc1ccc(-c2conc2-c2ccccc2)cc1`, the growth in [1] is 29.1%; in experiment [2], 70.5%; in [3], 46.3%; in experiment [4], 42.4%; in experiment [5] it was 7.41% (active); in experiment [6], 71.4%. For the same molecule, the growth in [7] is -6.84% (active); in experiment [8] it was 23.3%; in experiment [9], 27%; in experiment [10], -7.37% (active).
With `COc1cc2cc(Oc3ccc(NC(=O)Nc4ccc(Cl)c(Cl)c4)cc3)c(C)nc2cc1OCCN1CCOCC1`, the growth in experiment [1] is 58.9%; in experiment [2], 57.7%; in experiment [3] it was 105%; in experiment [4], 105%; in experiment [5], 91.8%; in experiment [6] it was 76.8%. In addition, the growth was 67.5% in [7], 76.7% in experiment [8], 91.5% in experiment [9] and 104% in experiment [10].
`COc1ccc2c(c1)nc(NNC(=O)c1cnccn1)c1cccn12`: the growth in experiment [1] was 33.4%; in experiment [2] it was 39.3%; in experiment [3] it was 28.5%; in [4], 28.6%; in experiment [5], 7.94% (active); in [6], 64.3%. The growth was 9.5% (active) in experiment [7], 24.6% in experiment [8], 26.1% in [9] and 7.24% (active) in experiment [10].
Take `Cc1cc(O)c(C2=NN(c3ccc(S(N)(=O)=O)cc3)C(/C=C/c3ccccc3)C2)cc1Cl` (stereo not given): the growth is 22.3% in [1]; 33.7% in experiment [2]; 57.5% in experiment [3]; 17.6% in experiment [4]; 35.3% in experiment [5]; 29.6% in experiment [6]. Moreover, the growth was 31.9% in [7], 46.6% in [8], 7.75% (active) in experiment [9] and 65.2% in [10].
`CCCCCCNC(=O)Oc1ccc(/C(=C(\C)c2ccc(OC)cc2)c2ccc(OCCN3CCCCC3)cc2)cc1`: the growth is 64.6% in [1]; 95.6% in experiment [2]; 90.3% in [3]; 72% in experiment [4]; 52.7% in [5]; 67.6% in experiment [6]. The growth in [7] is 72.7%; in [8] it was 61.7%; in experiment [9] it was 41.7%; in experiment [10] it was 16.3%.
For the molecule `CCOC(=O)Nc1ccc(-c2nc(-c3cccc(OCCN4CCOCC4)c3)c(-c3ccnc(Br)c3)[nH]2)cc1`, the growth in experiment [1] is 47.3%; in [2], 56.3%; in experiment [3], 58%; in experiment [4] it was 50.8%; in [5] it was 54.1%; in experiment [6], 54.1%. Also, the growth in [7] is 52%; in experiment [8] it was 54.2%; in experiment [9], -5.12% (active); in [10], 48.2%.
Consider `COc1ccc(/C=C2\Oc3cc(OCCN4CCC(Cc5ccccc5)CC4)ccc3C2=O)cc1OC`, for which the growth in experiment [1] was 68.6%; in [2] it was 69.6%; in experiment [3], 96.2%; in experiment [4] it was 78.6%; in experiment [5], 66.5%; in experiment [6], 47.7%. Besides, the growth in experiment [7] was 78.2%; in experiment [8], 86.7%; in experiment [9], 78.4%; in [10], 19.1%.
In the case of `O=C(CCN1C(=O)/C(=C/c2ccc(O)cc2)SC1=S)Nc1ccccc1`, the growth in [1] is 91.9%; in [2], 90.9%; in [3], 95%; in experiment [4], 85.9%; in experiment [5], 106%; in experiment [6] it was 89.6%. For the same molecule, the growth in [7] is 80.1%; in experiment [8], 93.3%; in experiment [9] it was 105%; in experiment [10], 125%.
On to `O=C(Oc1cccc2ccccc12)Oc1cccc2ccccc12`, for which the growth in [1] was 90.9%; in experiment [2] it was 98.5%; in experiment [3], 104%; in [4], 96.1%; in experiment [5] it was 110%; in experiment [6] it was 62.8%. In addition, the growth was 93.8% in experiment [7], 107% in [8], 110% in experiment [9] and 127% in experiment [10].
Take `COc1nc2ccc(C)cc2cc1-c1nc2c(cnn2-c2ccccc2)c(=O)[nH]1`: the growth in experiment [1] was 80.5%; in experiment [2], 92%; in [3], 95.9%; in [4] it was 70.9%; in [5] it was 80.3%; in experiment [6] it was 78.9%. Moreover, the growth is 56.5% in experiment [7], 84.3% in experiment [8], 95.3% in experiment [9] and 86.3% in experiment [10].
Take `Cc1cc(N2CCCC2)nc(N(CCCNc2ccnc3cc(Cl)ccc23)Cc2ccccn2)n1`: the growth was 59% in experiment [1]; 79.8% in experiment [2]; 57.1% in experiment [3]; 55.6% in experiment [4]; 35.6% in experiment [5]; 17.4% in [6]. The growth was 47.3% in experiment [7], 62% in experiment [8], 53.3% in experiment [9] and 39.1% in experiment [10].
Consider `NCCCNc1nc2ccccc2c2c(=O)c3cc(F)cc(Cl)c3sc12`, for which the growth in experiment [1] was 95.5%; in experiment [2], 88.9%; in [3], 87.7%; in experiment [4] it was 92.6%; in experiment [5] it was -74% (active); in [6] it was 70.4%. Besides, the growth was 92.9% in experiment [7], 79.1% in experiment [8], 86.3% in experiment [9] and 106% in [10].
With `COc1c(B(O)O)cc(F)cc1-c1nc2ccc3[nH]ncc3c2c2c1CCCC2`, the growth in experiment [1] was 0.235% (active); in [2], 8.89% (active); in [3], 14.2%; in [4], 16.1%; in experiment [5] it was 5.46% (active); in [6], 19.7%. For the same molecule, the growth in experiment [7] is 13.1%; in [8], 15%; in experiment [9], 1.01% (active); in experiment [10], -3.77% (active).
Take `CCOC(=O)c1cnn2c3ccccc3n(S(=O)(=O)c3ccc(OC)cc3)c12`: the growth in experiment [1] was 28.2%; in experiment [2], 19.9%; in experiment [3], 53.7%; in [4] it was 35%; in experiment [5] it was 18.4%; in experiment [6], 59.9%. Besides, the growth is 20.6% in [7], 28.5% in [8], 40.5% in [9] and -19.4% (active) in [10].
`Cc1cc2[nH]c(=O)c3c4ncccc4cn3c2cc1C`: the growth in [1] was 70%; in [2], 51.8%; in [3], 29.9%; in experiment [4], 59%; in experiment [5] it was -33.9% (active); in experiment [6], 83.3%. In addition, the growth was -23.7% (active) in [7], 49.8% in [8], 7.03% (active) in [9] and 14.8% in experiment [10].
Regarding `O=c1c2cccc(F)c2sc2c(NCCCNCCO)nc3ccccc3c12`, the growth in experiment [1] is 49.9%; in [2], 58%; in experiment [3], 44%; in experiment [4], 45.3%; in [5], -40.4% (active); in [6], 15.4%. In addition, the growth in experiment [7] is 44.4%; in [8] it was 26.9%; in experiment [9], 48.5%; in experiment [10] it was -44.4% (active).
Consider `NCCCNc1nc2ccccc2c2c(=O)c3cccc(F)c3sc12`, for which the growth in experiment [1] is 50.5%; in experiment [2], 64.1%; in [3] it was 46.8%; in experiment [4] it was 48.1%; in experiment [5] it was -57% (active); in [6] it was 35.8%. Also, the growth was 38.7% in experiment [7], 24% in experiment [8], 52.6% in [9] and -43.7% (active) in [10].
Turning to `N[C@@H](Cc1ccccc1)[C@@H](O)C(=O)NCc1ccc(F)cc1`, the growth was 106% in experiment [1]; 103% in [2]; 104% in [3]; 119% in experiment [4]; 103% in experiment [5]; 94.9% in experiment [6]. Also, the growth in experiment [7] was 95.9%; in [8] it was 104%; in experiment [9] it was 98.5%; in experiment [10] it was 111%.
For `O=C(Cc1ccc(F)c(Cl)c1)Nc1cc(C2(C(F)(F)F)CC2)nn1Cc1ccccc1`, the growth in experiment [1] is 55.3%; in [2], 43.2%; in experiment [3] it was 89.6%; in [4] it was -32.7% (active); in experiment [5], 79%; in [6], -19.5% (active). Besides, the growth was 58.2% in experiment [7], 60.3% in experiment [8], 34.6% in experiment [9] and 66.3% in [10].
Take `CC(=O)OC[C@H]1OC(Sc2sc(C(=O)c3ccc(Cl)cc3)c(N)c2-c2nc3ccccc3s2)[C@H](OC(C)=O)[C@@H](OC(C)=O)[C@@H]1OC(C)=O` (stereo not given in full): the growth in [1] is 63.3%; in experiment [2] it was 75.9%; in experiment [3], 93.9%; in [4], 90.3%; in [5] it was 67.5%; in experiment [6], 93.7%. Also, the growth in [7] was 88.1%; in [8] it was 86.4%; in experiment [9], 99.3%; in experiment [10], 90.4%.
Take `COc1cccc(-c2nc(-c3ccc(NC(=O)C(C)C)cc3)[nH]c2-c2ccnc(Br)c2)c1`: the growth in [1] is 51.3%; in experiment [2], 43.5%; in experiment [3], 43.7%; in experiment [4], 24.1%; in [5] it was 31.8%; in [6] it was 43.4%. Also, the growth in experiment [7] was 19.5%; in experiment [8], 38.8%; in [9] it was -14.1% (active); in [10], 30.1%.
In the case of `Brc1c[n+](Cc2ccc3ccccc3c2)cn1Cc1ccc2ccccc2c1`, the growth was 9.7% (active) in experiment [1]; 34.4% in experiment [2]; 73.8% in experiment [3]; 48% in [4]; 20.1% in experiment [5]; -24% (active) in experiment [6]. Further, the growth in [7] was 13.3%; in experiment [8] it was 70%; in experiment [9], 44.3%; in [10] it was -49.6% (active).
Turning to `Cc1ccc2sc3c(NCCCN)nc4ccccc4c3c(=O)c2c1`, the growth in experiment [1] was 79.9%; in experiment [2], 93.5%; in experiment [3], 69.2%; in experiment [4], 69.1%; in [5] it was -54.2% (active); in [6], 44.8%. Also, the growth in experiment [7] was 59.4%; in [8], 43.5%; in [9], 76.7%; in [10], -42.9% (active).
As for `COc1cc(C)c(Cc2cnc(N)nc2N)cc1OC`, the growth in [1] is 101%; in experiment [2], 93.9%; in experiment [3], 103%; in experiment [4], 97.1%; in experiment [5], 111%; in experiment [6], 88.9%. For the same molecule, the growth was 95.9% in [7], 103% in experiment [8], 103% in experiment [9] and 117% in [10].
With `CCS(=O)(=O)c1ncnc2nc[nH]c12`, the growth in experiment [1] was 111%; in experiment [2], 94.2%; in experiment [3], 106%; in experiment [4] it was 93.5%; in experiment [5], 105%; in experiment [6], 77.1%. The growth in experiment [7] was 65.4%; in experiment [8], 89.4%; in [9] it was 95%; in [10] it was 102%.
In the case of `COc1ccc(C(=O)N=Nc2c(O)n(C)c3ccccc23)cc1`, the growth in experiment [1] is 85.3%; in experiment [2] it was 91.1%; in experiment [3] it was 94.4%; in experiment [4], 97.6%; in [5], 94%; in experiment [6] it was 86.1%. The growth in [7] is 91.5%; in [8], 105%; in experiment [9] it was 106%; in experiment [10], 106%.
